For 14 compounds, growth results are on record in PubChem BioAssay (NCI).

Among the test systems are T-47D breast; BT-549 breast; MDA-MB-435 melanoma; SW-620 colon; MCF7 breast; HCT-116 colon; HCC-2998 colon; KM12 colon.
Test in all cases: NCI-60 one-dose screen, 48 h (100 = growth as untreated, 0 = no growth, -100 = all killed)
Details in all cases: 10 µM unless noted

About 83,000 compounds went through this panel and 20% of them were active in at least one assay; those are over-represented in the sample as a whole.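 Percent growth is the endpoint: 0 to 100 indicates growth inhibition (40 means 60% inhibition), 0 means no net growth, and negative values indicate cell death.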 Values without a mark were called inactive. Activity calls are given as the source filed them. How the source made its calls: active means growth percent below 10; inactive means the rest.

For `Cc1cc(O)c(C2=NN(c3ccc(S(N)(=O)=O)cc3)C(/C=C/c3ccccc3)C2)cc1Cl` (configuration not stated), the growth was 25.7% with T-47D breast; 52.4% in the test on BT-549 breast; 47.4% in the test on MDA-MB-435 melanoma; 51.9% in the test with SW-620 colon; 33.8% in the test on MCF7 breast; 10.6% in the test with HCT-116 colon. Besides, the growth was 50.5% with HCC-2998 colon and 57.6% with KM12 colon.
Turning to `COc1cccc2c(=O)c3c(sc12)c(N1CCNCC1)nc1ccccc13`, the growth in the test on T-47D breast is 85.5%; in the test with BT-549 breast, 97.6%; in the test on MDA-MB-435 melanoma, 54.7%; with SW-620 colon, -39.2% (active); in the test on MCF7 breast, 53.2%; in the test on HCT-116 colon it was -52.4% (active). For the same compound, the growth in the test with HCC-2998 colon was 11.1%; with KM12 colon it was 46.3%.
Turning to `C[C@]12CC[C@@H]3c4cc(OC(F)F)c(OS(N)(=O)=O)cc4CC[C@H]3[C@@H]1CC[C@@H]2OS(N)(=O)=O`, the growth is 43.4% with T-47D breast; 62.7% in the test on BT-549 breast; 42.8% with MDA-MB-435 melanoma; 22% with SW-620 colon; 20.2% in the test with MCF7 breast; 20.3% in the test with HCT-116 colon. In addition, the figures for the growth in the test with HCC-2998 colon and with KM12 colon were 74.1% and 35.6%, respectively.
Turning to `O=[N+]([O-])c1ccc(Cl)c(-c2cc(CCCCO)on2)c1`, the growth in the test on T-47D breast is 88.8%; in the test with BT-549 breast, 99.7%; in the test on MDA-MB-435 melanoma, 103%; in the test with SW-620 colon, 104%; in the test on MCF7 breast, 100%; in the test on HCT-116 colon it was 105%. Further, the results for the growth with HCC-2998 colon and in the test on KM12 colon were 108% and 104%, respectively.
Regarding `Cc1ccc(-c2nc(N3CCN(CC(=O)Nc4ccc(Cl)cc4)CC3)c3ccccc3n2)cc1`, the growth with T-47D breast is 80.2%; with BT-549 breast it was 102%; in the test on MDA-MB-435 melanoma it was 96.4%; with SW-620 colon, 97.5%; with MCF7 breast, 77.5%; in the test on HCT-116 colon, 89.9%. In addition, the values for the growth in the test with HCC-2998 colon and in the test on KM12 colon were 82.4% and 92.4%, respectively.
With `COc1ccc(/C=N/Nc2cc(=O)[nH]c3ccc(C)cc23)cc1`, the growth in the test with T-47D breast was 70.7%; with BT-549 breast, 88.3%; in the test with MDA-MB-435 melanoma it was 102%; with SW-620 colon it was 96.8%; with MCF7 breast it was 78.1%; in the test on HCT-116 colon it was 83.1%. Moreover, the results for the growth with HCC-2998 colon and in the test on KM12 colon were 99.2% and 105%, respectively.
Take `O=C(COc1ccc(/C=C2\Cc3ccc(Cl)cc3C2=O)cc1)Nc1nc2ccccc2s1`: the growth in the test on T-47D breast is 101%; in the test on BT-549 breast, 124%; with MDA-MB-435 melanoma, 113%; in the test with SW-620 colon, 112%; in the test with MCF7 breast it was 103%; with HCT-116 colon it was 102%. In addition, the growth in the test with HCC-2998 colon is 115%; with KM12 colon, 117%.
In the case of `CCCCCCCCCCCCCCCCCCOc1ccccc1CCCOP(=O)(O)OCC[N+](C)(C)C`, the growth in the test on T-47D breast was 87.8%; in the test on BT-549 breast it was 77.4%; with MDA-MB-435 melanoma it was 91.6%; in the test on SW-620 colon, 69.2%; in the test with MCF7 breast it was 60.5%; in the test on HCT-116 colon, 44.9%. Further, the growth in the test with HCC-2998 colon is 50.9%; with KM12 colon, 13.2%.
`Cc1cc2[nH]c(=O)c3c4ncccc4cn3c2cc1C`: the growth with T-47D breast was 56.5%; with BT-549 breast it was 105%; in the test with MDA-MB-435 melanoma, 11.1%; in the test with SW-620 colon, -26.9% (active); with MCF7 breast, 11.6%; in the test on HCT-116 colon, -77.1% (active). The growth in the test on HCC-2998 colon was 13.7%; in the test with KM12 colon, 25.1%.
For the compound `COc1ccc(-c2cnc3ccccc3n2)cc1`, the growth was 96.7% in the test on T-47D breast; 95.1% with BT-549 breast; 94.4% with MDA-MB-435 melanoma; 96.6% in the test on SW-620 colon; 105% in the test on MCF7 breast; 99.2% in the test on HCT-116 colon. The growth was 95.4% with HCC-2998 colon and 92.7% in the test with KM12 colon.
Consider `COc1cc(C(=O)N2N=C(c3ccc(S(C)(=O)=O)cc3)CC2c2ccco2)cc(OC)c1OC` (configuration not stated), for which the growth in the test with T-47D breast is 59.3%; with BT-549 breast it was 48.5%; with MDA-MB-435 melanoma, 6.67% (active); in the test on SW-620 colon it was 42.3%; in the test on MCF7 breast, 37%; with HCT-116 colon, 50.6%. The growth was 59.9% in the test on HCC-2998 colon and 49.7% with KM12 colon.
Take `CCCCn1c(=O)c(-c2cc(-c3ccc(Cl)cc3)nc(-c3ccc(Cl)cc3)c2)cc2ccc(Cl)cc21`: the growth in the test with T-47D breast is 99.6%; in the test with BT-549 breast, 105%; in the test on MDA-MB-435 melanoma, 103%; in the test with SW-620 colon, 100%; in the test with MCF7 breast, 93.1%; in the test with HCT-116 colon, 105%. Besides, the growth in the test with HCC-2998 colon was 103%; in the test with KM12 colon, 99.3%.
Consider `COC(=O)C(Cc1ccccc1)NC(=O)NC(=O)NC(=O)CI` (configuration not stated), for which the growth in the test with T-47D breast was 59.3%; with BT-549 breast, 79%; in the test with MDA-MB-435 melanoma, 24.4%; with SW-620 colon, -28.4% (active); in the test with MCF7 breast, 41.3%; with HCT-116 colon, 94.5%. In addition, the growth in the test on HCC-2998 colon is 95.9%; in the test with KM12 colon, 96.7%.
`Cc1cc(Cl)ccc1NS(=O)(=O)c1ccc(-c2cnc(C3CC3)o2)cc1`: the growth is 49.6% in the test with T-47D breast; 11.5% in the test with BT-549 breast; -36.4% (active) in the test with MDA-MB-435 melanoma; 21.9% in the test on SW-620 colon; 12.7% with MCF7 breast; 12.9% in the test with HCT-116 colon. Also, the growth in the test on HCC-2998 colon was 15.9%; in the test on KM12 colon, 15.5%.
